Assay results from PubChem BioAssay AID2289 (National Center for Advancing Translational Sciences (NCATS), 2010).
Among all 340,000 compounds or so, about 3,300 (0.97%) were called active. Roughly 9% stayed inconclusive and do not appear here. Calls come from the whole dose curve; as a rule, active = well fitted inhibition curve with a large enough effect; inconclusive = small, poorly fitted or top-dose-only effect, or effect the other way; inactive = flat fitted curve, though single readings scatter. The list shows a part of the results.

Experiment: qHTS Assay for Modulators of miRNAs and/or Inhibitors of miR-21; note: nearly all actives have a fitted effect of over 55% in size
Conditions: HeLa miR-21-FLuc reporter, luciferase luminescence, 48 h; actives lower the signal
From the text: MLSCN Grant: 1 R21 NS059478-01 Assay Provider: Qihong Huang, The Wistar Institute NCGC Assay Overview: MicroRNAs (miRNAs) are endogenously encoded small (~20-25 nucleotides), nonprotein-coding RNAs that are involved in post-transcriptional repression of target messenger RNAs (mRNAs) (Le and Hannon, 2004). Estimated to be involved in the regulation of 30% of all protein-coding mRNAs (Filipowicz et al., 2008), miRNAs play a significant role in many biological processes including cellular differentiation and tissue development (Ghildiyal and Zamore, 2009).
NCGC Assay Protocol Summary: Reagents: HeLa cells stably expressing firefly luciferase (FLuc) under the control of a CMV promoter (upstream) and a miR-21 binding sequence directly downstream of the gene. These cells endogenously express miR-21. Control compounds used were compound C3 (provided by collaborator), N6-phenyladenosine (MP Biomedicals, 0215379625), and DMSO. Assay Summary: 6uL of HeLa miR-21-FLuc cells in assay buffer (DMEM, Invitrogen #21063-029; 10% FBS, HyClone #SH30071.03) were dispensed at 2000cells/well (3.3 x 10^5 cells/mL) into Greiner solid-white TC-treated 1536-well plates using a Multidrop Combi (Thermo Fisher Scientific). Plates were incubated for one hour at 37 degree Celsius, 95% humidity, 5% CO2. These assay plates were then treated with 23nL of compound or DMSO using a Kalypsys pin tool, which allows for delivery of a 24-point titration of each compound to the assay plate, with a final compound concentration ranging from approximately 40uM to 5pM. Assay plates were then incubated for 48 hours. After incubation, plates were allowed to come to RT for one hour prior to delivery of 3uL of 3X luciferase detection reagent. After a 15 minute incubation to allow for cell lysis, luciferase activity was measured using a ViewLux CCD imager (PerkinElmer), with an average exposure time of 2-12 seconds. Keywords: NIH Roadmap, MLPCN, MLSMR, qHTS, miR-21, microRNA, firefly luciferase, FLuc.
Potency is the fitted concentration of half-maximal effect.

Potency, active:
O=C(Nc1ccc(Br)cc1)C1Cc2ccccc2O/C1=N\O (stereo unspecified) 7.36 µM
O=C(c1cnsn1)N1CCC(CO)(Cc2cccc(F)c2)CC1 14.7 µM
O=C(/C=C\c1ccco1)c1ccc(NC(=O)c2ccco2)cc1 13.1 µM
Cc1nc(C)c(-c2ccc(SCc3ccccc3F)nn2)s1 14.7 µM
CCC(CC)C(=O)Nc1nnc(S(=O)(=O)N2c3ccccc3CC2C)s1 (stereo unspecified) 2.61 µM
COc1ccc(CNC(=O)CSCc2ccccc2Cl)cc1 13.1 µM
O=C(O)c1ccc(N/N=C/c2cccc3cccnc23)cc1 0.369 µM
CCC(=O)Nc1ccc2oc(-c3cccnc3)nc2c1 8.26 µM
COc1ccccc1C(=O)NC1=NC(c2ccc(Br)cc2)CC(=O)N1 (stereo unspecified) 1.85 µM
c1ccc2nc(SCc3cn4ccccc4n3)cnc2c1 9.27 µM
Cc1ccc(C2=N/C(=C\N3CCCCC3)C(=O)O2)cc1 1.65 µM
CC1(C)CC(=O)c2cnc(N3CCc4ccccc43)nc2C1 1.85 µM
Cc1ccc(/C=N/c2sc3c(c2C#N)CCC3)s1 0.261 µM
Clc1cccc(CSc2ncn(-c3ccccc3)n2)c1 16.5 µM
Cc1cccc(OCCCn2c(=O)sc3ccccc32)c1 14.7 µM
Clc1ccc(OCc2cn3ccccc3n2)c2ncccc12 6.56 µM
O=c1c(Br)c(N2CCCC2)cnn1-c1ccccc1 1.85 µM
Clc1ccc(OCCSc2ncccn2)c(Br)c1 1.31 µM
COc1ccc(/C(N)=N/OC(=O)CSc2ccccc2)cc1OC 8.26 µM
Cc1ccc(Nc2nc(N)nc(CSc3nnc(C)s3)n2)cc1 7.36 µM
Cc1cccc(S(=O)(=O)Nc2ccc(-c3nc4ccc(C)cc4s3)cc2)c1 2.07 µM
CCOC(=O)CSc1nc(N)c(C#N)cc1C#N 8.26 µM
O=C(CNC(=O)c1ccc(F)cc1)c1ccc(Cl)cc1 3.69 µM
O=C(Nc1ccccc1F)C(=O)Nc1cccc2ccccc12 3.29 µM
Fc1cccc(NCc2ccccc2-c2nnc(-c3ccccc3Cl)o2)c1 1.04 µM
COc1cc2ccccc2cc1C(=O)Nc1ccc(C)cn1 0.656 µM
Cn1c(NC(=O)CCC2CCCCC2)cc(=O)n(C)c1=O 1.17 µM
O=c1c2c3c(sc2nc(NCCO)n1Cc1ccco1)CCCCC3 16.5 µM
CCOC(=O)c1sc(-c2ccccc2)cc1N 3.98 µM
Cc1cccc(OCCn2nnc3sc4c(c3c2=O)CCCC4)c1 18.5 µM
Cc1c(Br)c(C(=O)N2CCc3ccccc32)nn1C 5.21 µM
